Screening data deposited in PubChem BioAssay by National Center for Advancing Translational Sciences (NCATS).
An excerpt weighted towards active compounds, which were near 12% of everything screened.
AmpC inh no detg: inhibitors of E. coli AmpC beta-lactamase without detergent; Potency, µM (doses to about 57.1 µM), without a hit: top-dose activity change, negative = inhibition, hits mostly inhibitors; 0.52% of 330,000 active; AmpC nitrocefin hydrolysis, absorbance 480 nm, 0.0001% Triton; P00811;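 note: plate controls were no compound for no effect and no enzyme for full effect; nearly all actives have a fitted effect of over 20% in size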
Target sequence (P00811 whole entry, looked up): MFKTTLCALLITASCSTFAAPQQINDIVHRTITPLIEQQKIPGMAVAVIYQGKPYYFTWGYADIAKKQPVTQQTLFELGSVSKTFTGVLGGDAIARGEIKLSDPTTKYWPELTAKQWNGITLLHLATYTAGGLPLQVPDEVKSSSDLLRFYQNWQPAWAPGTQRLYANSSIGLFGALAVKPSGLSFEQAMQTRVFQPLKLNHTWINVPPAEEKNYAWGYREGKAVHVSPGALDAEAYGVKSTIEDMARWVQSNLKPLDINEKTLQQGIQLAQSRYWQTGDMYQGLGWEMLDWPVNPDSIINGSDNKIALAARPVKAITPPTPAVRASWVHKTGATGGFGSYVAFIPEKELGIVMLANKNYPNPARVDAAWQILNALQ
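20 mM phosphate pH 7.0 + 0.01% (detergent screen) or 0.0001% Triton X-100; 5.3 nM AmpC reagent; cpd preinc 15 min RT; nitrocefin (800 uM stock) to start; A480 q20 s × 4 min; Activity was normalised to no-enzyme and no-compound control wells.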
SARS PLpro yeast: SARS-CoV PLP inhibition in yeast. S. cerevisiae expressing SARS-CoV PLpro, growth rescue. Potency, µM (series often up to 32.9 µM), inactives show top-dose activity, positive = growth rescue, usual class: activators. 0.19% of 330,000 active. AID 485353; calls by dose curve; note: 0% is about no effect; nearly all actives have a fitted effect of over 55% in size
Pf growth 96h: inhibits malaria parasite growth, 96 h | 6.9% of 320,000 active | P. falciparum luciferase reporter growth, 96 h | Potency, µM (doses to about 28.7 µM), for the others: at the highest dose activity change, negative = inhibition, hits mostly inhibitors; note: % is set by controls: 0 for no effect and ±100 for the full control effect
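Cell-based qHTS: luciferase-tagged P. falciparum in erythrocytes (2% hematocrit, 0.05% parasitemia final) incubated with compounds for 96 hours, 37 C, 5% CO2; luciferase detection reagent then added and luminescence measured.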
AmpC detergent: blocks E. coli AmpC beta-lactamase in detergent assay | P00811 | Potency, µM (top dose mostly 114 µM), without a hit: at the top dose activity change, negative = inhibition, actives largely listed as inhibitors | AmpC hydrolysis of nitrocefin, absorbance 480 nm, 0.01% Triton | AID 485294 | 0.041% of 370,000 active;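 note: 0% = no-compound wells and -100% = no-enzyme wells; nearly all actives have a fitted effect of over 25% in size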
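20 mM phosphate pH 7.0 + 0.01% (detergent screen) or 0.0001% Triton X-100; 5.3 nM AmpC reagent; cpd preinc 15 min RT; nitrocefin (800 uM stock) to start; A480 q20 s × 4 min; Activity was normalised to no-enzyme and no-compound control wells.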
Sm TGR inh: blocks Schistosoma mansoni thioredoxin glutathione reductase; Q962Y6; purified TGR, DTNB reduction, TNB absorbance 405 nm; Potency, µM (series often up to 114 µM), for inactives: at the highest dose activity change, negative = inhibition, most hits filed as inhibitors; 3% of 360,000 active; note: % is set by controls: 0 for no effect and ±100 for the full control effect; nearly all actives have a fitted effect of over 60% in size
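First, TGR (20 nM dispensed) and NADPH were mixed with compound. Second, a 15 min room-temperature incubation followed. Third, further NADPH and then DTNB were added to start the reaction. Finally, TNB absorbance was monitored kinetically.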
Pf growth 48h: inhibits P. falciparum growth in the first generation, 48 h. P. falciparum luciferase growth in erythrocytes, 48 h. Potency, µM (series often up to 28.7 µM), without a hit: top-dose activity change, negative = inhibition, hits mostly inhibitors. 5.9% of 310,000 active; note: % is set by controls: 0 for no effect and ±100 for the full control effect
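In quantitative HTS format, infected erythrocytes bearing luciferase-reporter parasites were treated for a single generation at 37 C. Luminescence after adding detection reagent served as the growth measure.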
The depositor's hits bear a star; [ ] = another dose, or the depositor's remark. Unless noted, calls come from the whole dose curve; as a rule, active = well fitted curve in the direction sought with a large enough effect; inconclusive = small, poorly fitted or top-dose-only effect, or another doubt; inactive = no such curve, though single readings can be large; an effect the other way counts as inactive or inconclusive. Potency is the fitted concentration of half-maximal effect.

For CCOC(=O)C1(CCOC)CCN(Cc2ccccc2-c2ccco2)CC1 the results were AmpC inh no detg 0%, SARS PLpro yeast 0%, Pf growth 96h inconclusive, AmpC detergent 1%, Sm TGR inh 35µM* and Pf growth 48h inconclusive.
N#Cc1ccc(COc2cccc3cccnc23)cc1 was read as AmpC inh no detg -20%, SARS PLpro yeast -5%, Pf growth 96h 34%, AmpC detergent -4%, Sm TGR inh -11% and Pf growth 48h 52%.
For CCc1ccccc1Nc1nn2c(=O)c3ccc(C(=O)NCc4cccs4)cc3nc2s1 the results were AmpC inh no detg -29%, SARS PLpro yeast 1%, Pf growth 96h 8.3µM*, AmpC detergent -4%, Sm TGR inh -3% and Pf growth 48h 9.3µM*.
Screening CC1=C(C(=O)Nc2ccccc2)C(c2cccn2C)n2ncnc2N1 (centres undefined) returned AmpC detergent 17% and Sm TGR inh -2%.
O=C(NCc1ccccc1Cl)c1ccc(-n2cnc3cccnc32)cc1 was read as AmpC detergent 2% and Sm TGR inh -6%.
`CCc1ccccc1N(C(=O)c1snc(C(N)=O)c1N)C(C(=O)NCC1CCCO1)c1ccc(OC)c(OC)c1` (centres undefined) gave AmpC inh no detg 123%, SARS PLpro yeast 4%, Pf growth 96h 44%, AmpC detergent -4%, Sm TGR inh -21% and Pf growth 48h 12µM*.
O=C(NCc1cccs1)c1ccc(Cl)c(S(=O)(=O)N2CCCC2)c1 was read as AmpC inh no detg -43%, SARS PLpro yeast 1%, Pf growth 96h inconclusive, AmpC detergent -16%, Sm TGR inh -6% and Pf growth 48h 0.33µM*.
Screening CN(Cc1ccco1)C(=O)Cn1cc(S(=O)(=O)N2CCCC2)c(S(=O)(=O)N2CCCC2)c1 returned AmpC inh no detg 3%, SARS PLpro yeast -2%, Pf growth 96h inconclusive, AmpC detergent 2%, Sm TGR inh 35µM* and Pf growth 48h -23%.
Screening C#CCOCCOCCOCCNc1nc(N2CCN(C(=O)C([C@@H](C)CC)n3cc(C(N)Cc4ccc(O)cc4)nn3)CC2)nc(N2CCN(C(=O)[C@H](CCC(=O)O)n3cc(C(N)CO)nn3)CC2)n1 (some centres undefined) returned AmpC inh no detg 172%, SARS PLpro yeast -1%, Pf growth 96h 18%, AmpC detergent 1%, Sm TGR inh 40µM* and Pf growth 48h 3%.
`O=C(COc1ccc(Cl)cc1)N1CCN(c2ccc([N+](=O)[O-])c(N3CCCCC3)c2)CC1` gave AmpC inh no detg 4%, SARS PLpro yeast -1%, Pf growth 96h 10µM*, AmpC detergent -2%, Sm TGR inh -4% and Pf growth 48h inconclusive.
CCCC(=O)N1c2nc(C(C)C)nn2C2(CCCCC2)[C@@H]2CCCC[C@@H]21 was read as AmpC detergent 14% and Sm TGR inh -4%.
For Cc1nn(Cc2ccccc2)c(C)c1C=C1C(=O)NC(=O)NC1=O the results were AmpC inh no detg -18%, SARS PLpro yeast 17%, Pf growth 96h 8.3µM*, AmpC detergent -6%, Sm TGR inh -1% and Pf growth 48h 0%.
For FC(F)(F)c1cc(-c2ccccc2)nc(NCc2cccnc2)n1 the results were AmpC inh no detg 27%, SARS PLpro yeast -11%, Pf growth 96h inconclusive, AmpC detergent 0%, Sm TGR inh -11% and Pf growth 48h 3.7µM*.
For CC(C)CCNC(=O)[C@H](CC(C)C)NC(=O)[C@H]1O[C@@H]1C(=O)O the results were AmpC inh no detg -1%, SARS PLpro yeast 0%, Pf growth 96h 2.1µM*, AmpC detergent inconclusive, Sm TGR inh -19% and Pf growth 48h 3.7µM*.
Screening COc1cccc(C(C(=O)NC2CCCC2)N(Cc2ccco2)C(=O)c2ccco2)c1OC (centres undefined) returned AmpC inh no detg 3%, SARS PLpro yeast 5%, Pf growth 96h 100%, AmpC detergent 6%, Sm TGR inh -11% and Pf growth 48h inconclusive.
For CCOc1c(Cl)cc(CNc2ccc3[nH]c(=O)[nH]c3c2)cc1OC the results were AmpC detergent 24% and Sm TGR inh -22%.
`CCOC1OC2C(CO)OC(n3cnc4c(N)ncnc43)C2O1` (centres undefined) gave AmpC inh no detg -19%, SARS PLpro yeast 2%, Pf growth 96h 4.7µM*, AmpC detergent inconclusive, Sm TGR inh -15% and Pf growth 48h 0%.
`CC1CCc2nn(CC(=O)Nc3ccc(F)cc3F)cc2C1` (centres undefined) gave AmpC inh no detg 40µM*, SARS PLpro yeast -9%, Pf growth 96h 2.9µM*, AmpC detergent inconclusive, Sm TGR inh 8% and Pf growth 48h 12%.
Screening Cc1[nH]c2ccccc2c1/C=C/c1nc2ccccc2c(=O)n1CCO returned AmpC inh no detg -6%, SARS PLpro yeast -1%, Pf growth 96h 11%[1.15 µM], AmpC detergent -8%, Sm TGR inh -3% and Pf growth 48h 9.3µM*.
Screening COc1ccc(C(=S)N(C)C)cc1OC returned AmpC inh no detg -8%, SARS PLpro yeast 2%, Pf growth 96h 8.3µM*, AmpC detergent 2%, Sm TGR inh 1% and Pf growth 48h 15%.
CCOC(=O)C1CCCN(S(=O)(=O)c2ccc3c(c2)N(C(C)=O)CCO3)C1 (centres undefined) was read as AmpC inh no detg 26%, SARS PLpro yeast 6%, Pf growth 96h -2%, AmpC detergent inconclusive, Sm TGR inh 3% and Pf growth 48h 10%.
`Cc1c(Cl)cccc1NC(=S)N=Nc1c(O)n(CN2CCOCC2)c2ccccc12` gave AmpC inh no detg -46%, SARS PLpro yeast -113%, Pf growth 96h 414%, AmpC detergent -13%, Sm TGR inh 0% and Pf growth 48h 3.7µM*.
For Cc1ccccc1CNC(=O)C(=O)NCCC1CCCCN1S(=O)(=O)c1cccs1 (centres undefined) the results were AmpC inh no detg -34%, SARS PLpro yeast -2%, Pf growth 96h 12µM*, AmpC detergent inconclusive, Sm TGR inh -2% and Pf growth 48h inconclusive.
For O=C(CSc1ccccc1)NCC(c1ccco1)N1CCCCC1 (centres undefined) the results were AmpC inh no detg -10%, SARS PLpro yeast -1%, Pf growth 96h inconclusive, AmpC detergent inconclusive, Sm TGR inh -8% and Pf growth 48h inconclusive.
For Cc1nc(CC(=O)Nc2cc(Cl)ccc2C)cs1 the results were AmpC detergent -1% and Sm TGR inh -6%.
